# Screening data: PubChem, The Scripps Research Institute Molecular Screening Center
# Shown is part of a subset that was picked to be rich in hits.
# TTR transcr act: increases transthyretin transcription. 92,000 compounds, 1.3% hits. AID 1117267. activation, % at 16.7 µM. SH-SY5Y TTR promoter Gaussia luciferase, luminescence; 100% = recombinant luciferase protein wells;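 active = activation above the mean of all tested compounds plus 3 SD, cut at about 9.5% in these data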;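 also: cells exposed to compounds for one day before reading; 0% = median of all test compound wells on the plate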
# HuH7 TTR inh: HuH7 TTR transcription inhibition, counter-screen. HuH7 TTR promoter-Gaussia luciferase reporter, luminescence. 1,100 compounds, 4% hits. shares compounds with TTR transcr act. inhibition, % at 16.7 µM;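 active = average inhibition above the solvent-only control wells' mean plus 3 SD, cut at about 15% in these data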;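 also: 0% = cells with DMSO only and 100% = cells with inhibitor control FD; inhibitors lower well luminescence so higher value means more inhibition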
# TTR act confirm: confirmation of human transthyretin transcription activators; shares compounds with TTR transcr act; SHSY5Y TTR promoter Gaussia luciferase, luminescence; 100% = purified Lucia enzyme wells, no cells; activation, % at 16.7 µM; 1,100 tested, under 10 active; AID 1117280;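 active = mean activation above a set limit taken from the earlier primary screen, cut at about 11% in these data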;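 also: 0% = DMSO-treated cells and 100% = recombinant Lucia luciferase without cells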
# * marks the source's active call; other numbers are inactive results.
SMILES,TTR transcr act,others
O=C(CCN1C(=O)c2ccccc2C1=O)Nc1nc2ccccc2s1,-0.8,
C#CCOCCOCCOCCNc1nc(N2CCN(C(=O)[C@H](CO)n3cc([C@@H](N)C(C)C)nn3)CC2)nc(N2CCN(C(=O)[C@H](CCCCN)n3cc([C@@H](N)[C@H](C)CC)nn3)CC2)n1,18.6*,HuH7 TTR inh=-4.3;TTR act confirm=0.8
O=C(NCCc1c[nH]c2ccccc12)[C@H](Cc1c[nH]c2ccccc12)NC1(C(=O)NC2CCCCC2)CCCCCCC1,-0.8,
Cc1ccc(NC(=O)CN(C)C(=O)c2ccc(NS(=O)(=O)c3ccc4[nH]c(=O)[nH]c4c3)cc2)cc1,2.8,
Cc1noc(C)c1COC(=O)c1cc(=O)[nH]c2ccccc12,30.6*,HuH7 TTR inh=-17.2;TTR act confirm=0.1
COC(=O)[C@]12C[C@H](CC(=O)N3CCSCC3)C(=O)N(Cc3ccco3)C1=C[C@H](C1CCCC1)O[C@@H]2C,0.2,
COC(=O)[C@H](CCSC)NC(=O)Nc1ccc(C(C)C)cc1,-1.1,
CC(=O)c1cccc(NC(=O)c2ccc3c(c2)OCO3)c1,-2.1,
CCn1c(C(O)c2cccc(OC)c2OC)nc2ccccc21 (centres undefined),5.8,
CC(=O)Nc1nnc(SCC(=O)N2CCc3ccccc32)s1,1.5,
CC1=C(C(=O)OC(C)C)C(c2cccs2)N2C(=O)CCSC2=N1 (centres undefined),-2.2,
CCCNC(=O)COCc1cc(-c2ccc3c(c2)OCO3)on1,-0.3,
CCCn1c(=O)c(C(=O)NCc2ccccc2)c(O)c2ccccc21,-1.1,
CC(C)(C)NC(=O)CSc1nnc(-c2ccncc2)n1Cc1ccccc1,-1.1,
NC(=O)C(NC(=O)OCc1ccccc1)c1ccccc1 (centres undefined),-2.1,
CCCCCn1nnnc1C1(C)CN(S(C)(=O)=O)CC(=O)N1Cc1ccco1 (centres undefined),0.4,
CC(O)(c1ccccc1)c1nc(-c2cccc(C(=O)O)c2)cs1 (centres undefined),1.1,
Cc1ccc(CN2CCCCC(NC(=O)c3ccc(Br)cc3)C2=O)cc1 (centres undefined),-2.1,
CC(C)Cc1cc(C(=O)NCCCN2CCOCC2)no1,11.2*,HuH7 TTR inh=1.9;TTR act confirm=-1.1
C/C(=N\O)c1ccn(S(=O)(=O)c2ccc(Cl)cc2)c1,26.2*,HuH7 TTR inh=-23.1;TTR act confirm=3.8
Cc1csc(NC(=O)CCc2c(C)nc3cc(-c4ccc(Cl)cc4)nn3c2C)n1,0.9,
COC(=O)[C@]12C[C@H](CC(=O)N3CCCCC3)C(=O)N(Cc3cccc4ccccc34)C1=C[C@H](C(C)C)O[C@@H]2C1CC1,-2.3,
COc1cccc(C(=O)NCc2cccnc2)c1,-1.6,
CC(C)NC(=O)CSc1nc(N)c(NC(=O)c2ccccc2F)c(=O)[nH]1,1.2,
O=C(NCc1ccco1)C(c1ccccc1)N(CC1CCCO1)C(=O)Cn1nnc2ccccc21 (centres undefined),6.0,
SMILES,TTR transcr act,others
COC(=O)c1cnc(Nc2nc(C(N)Cc3ccccc3)cs2)nc1C(F)(F)F (centres undefined),-0.3,
COc1ccc(/C=C/S(=O)(=O)NCC(C)C)c(CNC(=O)OC(C)(C)C)c1,-1.1,
COc1cc(C#N)ccc1OCC(=O)NCCC1=CCCCC1,1.1,
CN1C(=O)c2cc(NC(=O)c3ccc(F)cc3)ccc2OC[C@H]2O[C@H](CC(=O)NC3CCC3)CC[C@H]21,0.6,
Cn1c(NC(=O)Cc2cccs2)cc(=O)n(C)c1=O,1.5,
CCCCOCCCNC(=O)C[C@H]1C[C@@]2(C(=O)OC)C(=C[C@H](C(C)C)O[C@@H]2C2CC2)N(Cc2ccc(Cl)cc2Cl)C1=O,-0.4,
COc1cc(CCN(C(=O)c2cc3ccccc3[nH]2)C(C)c2nc3ccccc3[nH]2)cc(OC)c1 (centres undefined),12.9*,HuH7 TTR inh=-21.9;TTR act confirm=-0.4
CCCCC#CC(CC)NCc1ccc(OC)cc1OC (centres undefined),2.1,
CC(=C/c1ccc(C(C)C)cc1)/C=N/NC(=O)c1ccncc1,10.4*,HuH7 TTR inh=-3.9;TTR act confirm=-0.5
C[C@H]1[C@@H](NC(=O)c2ccc(Cl)c(C(F)(F)F)c2)CC[C@@]23CCCN2C(=O)CCC[C@@H]13,0.9,
CCC[C@H]1[C@@H](OC(=O)NCc2ccc(OC)cc2)CC[C@@]23CCCN2C(=O)CCC[C@@H]13,3.8,
C[C@H]1[C@@H](NC(=O)c2cccc(C(F)(F)F)c2)CC[C@@]23CCCN2C(=O)CCC[C@@H]13,-0.3,
CN(C)C=Nc1nonc1-c1ccccc1,10.7*,HuH7 TTR inh=-7.8;TTR act confirm=0.3
O=C(Nc1ccc(F)cc1)OCc1cn(Cc2ccc(F)cc2)nn1,-1.1,
COC(=O)[C@@]12CCCCC3=C1N(CCC3)C(=O)[C@H]2CC(=O)NCc1cccc(C(F)(F)F)c1,1.1,
O=C(Nc1cccc(F)c1)O[C@@H]1CC[C@@]23CCCN2C(=O)CCC[C@H]3C1,0.5,
N#CCCN(Cc1cccnc1)C(=S)NC1CC2C=CC1C2 (centres undefined),10.3*,HuH7 TTR inh=-8.8;TTR act confirm=0.9
O=C(OCc1cn(Cc2ccc(F)cc2F)nn1)N1CCOCC1,-1.3,
O=C(N1CCCC1)n1ncc(-c2ccc(-c3ccccc3)cc2)n1,-0.9,
O=S1(=O)c2c(cccc2N2CC[C@@H](O)C2)O[C@H]2CCN1C2,-0.8,
Cc1ccc(CC(=O)NCc2ccc(F)cc2)cc1,-0.1,
CC(O)(c1ccc(F)c(F)c1)c1nc(-c2cccc(C(=O)O)c2)cs1 (centres undefined),13.2*,HuH7 TTR inh=-35.2;TTR act confirm=-0.8
Cc1ccc(C(=O)n2ccc3ccc(-c4ccc5ccn(Cc6ccc(C#N)cc6)c5c4)cc32)cc1,-0.2,
C=C1C(=O)[C@]23C[C@H]1CC[C@H]2[C@]1(C)CCC[C@@](C)(C(=O)OC)[C@H]1C[C@@H]3O,-6.3,
CNC(=O)COC(=O)c1cc(=O)[nH]c2ccccc12,0.8,
